Here are results for 40 compounds from the supplement of paper PMC8975748.

Structures can show the parent of a compound that is named as a salt. ± gives the standard deviation of the averaged measurements.

For the assay, the system named is Saccharomyces cerevisiae BY4741 SeMeCo community. Put plainly: mean cell size (pixel area) (pixels); higher = larger cells. Conditions: 10 µM; 24 h; SM minimal medium. In short, it runs like this: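 In this assay, mean cell pixel area per well was obtained from automated confocal images of paraformaldehyde-fixed yeast analysed in Harmony. The cells were a Saccharomyces cerevisiae BY4741 community with four plasmids, each complementing one auxotrophy and carrying a fluorescent marker, grown for 24 h in SM medium with drug at a final 10 µM in 384-well plates. Values are averaged across 3 replicates. Same SeMeCo high-content imaging drug screen: Selleck FDA-approved drugs at 10 µM, 24 h in SM medium, 384-well plates, 3 replicates.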
Compound `Cc1cccc(N(C)C(=S)Oc2ccc3ccccc3c2)c1` [Tolnaftate] showed a mean cell size of 12.3 ± 0.27. The same measure for `COc1ccc(-c2nc3cc(C4=NNC(=O)CC4C)ccc3[nH]2)cc1` (stereo not given) [Pimobendan]: 12.31 ± 0.12.

With `CC[C@H](Nc1ncnc2[nH]cnc12)c1nc2cccc(F)c2c(=O)n1-c1ccccc1` [Idelalisib (CAL-101, GS-1101)], the mean cell size was determined as 12.58 ± 0.07. `CC[C@H](C)[C@H](N)C1=N[C@H](C(=O)N[C@@H](CC(C)C)C(=O)N[C@H](CCC(=O)O)C(=O)N[C@H](C(=O)N[C@H]2CCCCNC(=O)[C@H](CC(N)=O)NC(=O)[C@@H](CC(=O)O)NC(=O)[C@H](Cc3cnc[nH]3)NC(=O)[C@@H](Cc3ccccc3)NC(=O)[C@H]([C@@H](C)CC)NC(=O)[C@@H](CCCN)NC2=O)[C@@H](C)CC)CS1` [Bacitracin]: the mean cell size came to 12 ± 0.24. In turn, `O=C(NCCO[N+](=O)[O-])c1cccnc1` [Nicorandil] showed a mean cell size of 12.4 ± 0.13. The same measure for `O=C1c2cccc3c2[C@H](CCC3)CN1[C@@H]1CN2CCC1CC2` [Palonosetron HCl]: 11.92 ± 0.064; for `Oc1c(Cl)cc(Cl)c2cccnc12` [Chloroxine]: 13.6 ± 0.85; for `C[C@H](Nc1ncnc2nc[nH]c12)c1cc2cccc(Cl)c2c(=O)n1-c1ccccc1` [Duvelisib (IPI-145, INK1197)]: 12.37 ± 0.1. `CN(CCN1CCC(OC(=O)Nc2ccccc2-c2ccccc2)CC1)C(=O)c1ccc(CN2CCC(C(N)=O)CC2)cc1` [Revefenacin] had a mean cell size of 12.17 ± 0.043. The compound `CC(C)[C@H](N)C(=O)OCC(CO)OCn1cnc2c(=O)[nH]c(N)nc21` (stereo not given in full) [Valganciclovir HCl] showed a mean cell size of 12.7 ± 0.14.

`C#C[C@]1(O)CC[C@H]2[C@@H]3CCC4=CCCC[C@@H]4[C@H]3CC[C@@]21C` [Lynestrenol]: the mean cell size was determined as 12.5 ± 0.23. On to `CC(C)[C@H]1CC[C@H](C(=O)N[C@H](Cc2ccccc2)C(=O)O)CC1` [Nateglinide], for which the mean cell size came to 12.5 ± 0.12. For the compound `CO/N=C(\C(=O)N[C@@H]1C(=O)N2C(C(=O)O)=C(Cn3ccc(=N)n3CCO)CS[C@H]12)c1csc(N)n1` [Cefoselis Sulfate], the mean cell size was 12.3 ± 0.24. In turn, `O=C(O)c1cc(/N=N/c2ccc(O)c(C(=O)O)c2)ccc1O` [Olsalazine Sodium] gave a mean cell size of 12.63 ± 0.099. Compound `CN[C@@H]1[C@@H](O[C@H]2O[C@H](CO)[C@@H](N)[C@H](O)[C@H]2O)OC2C[C@@H](N)[C@@H](O[C@H]3[C@H](O)[C@@H](O)[C@H](N)C[C@@H]3N)OC2[C@@H]1O` (stereo not given in full) [Apramycin Sulfate] returned a mean cell size of 12 ± 0.25.

As to `C[C@]12CC[C@@H]3c4ccc(OS(=O)(=O)O)cc4CC[C@H]3[C@@H]1CCC2=O` [Estropipate], the mean cell size came out at 12.21 ± 0.12.

In turn, `CC(C)[N+](C)(CCOC(=O)C1c2ccccc2Oc2ccccc21)C(C)C` [Propantheline bromide] showed a mean cell size of 12.5 ± 0.22. In the case of `CC(C)(O/N=C(\C(=O)N[C@@H]1C(=O)N2C(C(=O)[O-])=C(C[n+]3ccccc3)CS[C@H]12)c1csc(N)n1)C(=O)O` [Ceftazidime] it was 12 ± 0.14; in that of `CCOC(=O)C1=C(COCCN)NC(C)=C(C(=O)OC)[C@@H]1c1ccccc1Cl` [Levamlodipine], 12.5 ± 0.2; in that of `C=C1CCN([C@H](C)[C@](O)(Cn2cncn2)c2ccc(F)cc2F)CC1` [Efinaconazole], 11.3 ± 0.097. In the case of `COc1cccc2c1C(=O)c1c(O)c3c(c(O)c1C2=O)CC(O)(C(=O)CO)CC3OC1CC(N)C(O)C(C)O1` (stereo not given) [Doxorubicin (Adriamycin) HCl], the mean cell size was determined as 13.68 ± 0.1. Regarding `C#CCC(Cc1cnc2nc(N)nc(N)c2n1)c1ccc(C(=O)N[C@@H](CCC(=O)O)C(=O)O)cc1` (stereo not given in full) [Pralatrexate], the mean cell size was 14.4 ± 0.34.

On to `CC1=CC[C@@](O)(C(C)C)CC1` [Terpinen-4-ol], for which the mean cell size turned out to be 12.39 ± 0.073. In turn, `CC(=O)O[C@H]1C[C@@H]2CC[C@@H]3[C@H](CC[C@@]4(C)[C@H]3C[C@H]([N+]3(C)CCCCC3)[C@@H]4OC(C)=O)[C@@]2(C)C[C@@H]1N1CCCCC1` [Vecuronium Bromide] returned a mean cell size of 12.4 ± 0.31. For the compound `CCc1cc(C(N)=S)ccn1` [Ethionamide], the mean cell size worked out at 12.45 ± 0.074. `NC12CC3CC(CC(C3)C1)C2` [Amantadine HCl] displayed a mean cell size of 12.6 ± 0.17. `OCCOCCN1CCN(C2=Nc3ccccc3Sc3ccccc32)CC1` [Quetiapine Fumarate] returned a mean cell size of 12.42 ± 0.12.

Compound `CC1=C(C(=O)O)N2C(=O)[C@@H](NC(=O)[C@H](N)C3=CCC=CC3)[C@H]2SC1` [Cephradine monohydrate] had a mean cell size of 11.9 ± 0.16. For the compound `COC(=O)Nc1nc2cc([S+]([O-])c3ccccc3)ccc2[nH]1` (stereo not given) [Oxfendazole], the mean cell size was found to be 12.59 ± 0.1. The same measure for `CN(C)C[C@@H]1CCn2cc(c3ccccc32)C2=C(C(=O)NC2=O)c2cn(c3ccccc23)CCO1`: 12.64 ± 0.084; for `O=c1n(CCCN2CCN(c3cccc(Cl)c3)CC2)nc2ccccn12` [Trazodone HCl]: 12.6 ± 0.15; for `COc1ccc2c(c1)c(CC(=O)O)c(C)n2C(=O)c1ccc(Cl)cc1` [Indomethacin]: 12.29 ± 0.12. `COCCCN1CCC(NC(=O)c2cc(Cl)c(N)c3c2OCC3)CC1` [Prucalopride] had a mean cell size of 12.6 ± 0.1. In the case of `C1N2CN3CN1CN(C2)C3` [Methenamine] it was 12.21 ± 0.073; in that of `Fc1ccc([C@@H]2CCNC[C@H]2COc2ccc3c(c2)OCO3)cc1` [Paroxetine HCl], 12.47 ± 0.086. In turn, `CO/N=C(\C(=O)N[C@@H]1C(=O)N2C(C(=O)O)=C(CSC(=O)c3ccco3)CS[C@H]12)c1csc(N)n1` [Ceftiofur] gave a mean cell size of 12.28 ± 0.045. The compound `C[C@H]1O[C@@H](O[C@H]2[C@@H](O)C[C@H](O[C@H]3[C@@H](O)C[C@H](O[C@H]4CC[C@@]5(C)[C@H](CC[C@@H]6[C@@H]5C[C@@H](O)[C@]5(C)[C@@H](C7=CC(=O)OC7)CC[C@]65O)C4)O[C@@H]3C)O[C@@H]2C)C[C@H](O)[C@@H]1O` [Digoxin] came in with a mean cell size of 12.4 ± 0.22. Compound `CCOC(=O)C1=C(C)NC(C)=C(C(=O)OC)C1c1cccc([N+](=O)[O-])c1` (stereo not given) [Nitrendipine] registered a mean cell size of 12.5 ± 0.13. Turning to `CC(C)c1c(C(=O)Nc2ccccc2)c(-c2ccccc2)c(-c2ccc(F)cc2)n1CC[C@@H](O)C[C@@H](O)CC(=O)O` [Atorvastatin], the mean cell size came to 11.1 ± 0.15. Turning to `CCCN[C@H]1CCc2nc(N)sc2C1` [Pramipexole dihydrochloride], the mean cell size is 12.3 ± 0.17.
